According to PubChem BioAssay:
The source made the active and inactive calls.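 Rule for the calls, unless noted: active = NADPH fluorescence slope more negative than the mean of all samples by about 3 SD, 99.7% confidence; inactive = the rest.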

Assays:
[1] = inhibitors of TNFa-induced NFkB p65 translocation, primary screen, imaging, HUVEC, MLSMR starter and 10KST1 sets (AID 438;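 active = inhibition above 20% together with a positive visual image hit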;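 note: compound added about 3h40 before a 20 min TNFalpha stimulation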;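 for inhibition: signal is the nuclear over cytoplasmic p65 intensity ratio per well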); conditions: HUVEC TNFa-induced p65 nuclear translocation; cell count: measured here: nuclei count (cytotoxicity indicator), at 2.08 µM; inhibition: at 2 µM, stronger effect = higher value, 0% TNFa-plus-vehicle, 100% no-TNFa wells
[2] = reduction of polyQ htt aggregates in cells – imaging, exon1htt(103Q)mCFP cells, high-content imaging, primary screen (AID 483;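 active = visual image review flags a hit and inhibition of aggregation exceeds 20%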;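 note: compound exposure lasted 3 days before fixation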;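 for nuclei count: percent of the per-plate median nuclei count of sample wells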); conditions: exon1htt(103Q)mCFP cell line, aggregate imaging, at 2 µM; inhibition of aggregation: stronger effect = higher value; nuclei count: measured here: cell count, toxicity
[3] = endothelial E-selectin expression blockers – imaging, HUVEC, immunofluorescence, MLSMR starter and 10KST1 sets, primary screen (AID 487;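 active = visually confirmed hit in the image check and inhibition above 20%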;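 for inhibition: signal is fraction of cell area covered by stained E-selectin grains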;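 for nuclei count: 100% = median nuclei count of all wells on the same plate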); conditions: HUVEC TNFalpha-induced E-selectin immunofluorescence imaging, at 2 µM; inhibition: stronger effect = higher value; nuclei count: measured here: cell number, toxicity
[4] = molecular target: Voltage-gated potassium channel subunit beta-2 (Rattus norvegicus) (UniProt P62483); assay: inhibitors of rat Kvbeta2 reductase activity – biochemical, NADPH fluorescence, primary screen (AID 622;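 active = fluorescence slope higher than the sample average by over 3 SD, cut at about -0.22 in these data, passing the limit was not always enough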;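 note: slope of raw intensity against log time taken from 70 to 1610 s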); conditions: recombinant KvBeta, 4-cyanobenzaldehyde reduction, at 10 µM, stronger effect = higher value
[5] = molecular target: Voltage-gated potassium channel subunit beta-2 (Rattus norvegicus) (UniProt P62483); assay: enhancers of rat Kvbeta2 NADPH turnover – biochemical, NADPH fluorescence, primary screen (AID 623); conditions: Recombinant KvBeta, NADPH fluorescence decrease slope, 10 min; at 10 µM; stronger effect = lower value;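 note: fluorescence intensity change per second fitted from 20 to 320 s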
[6] = molecular target: Alpha-2C adrenergic receptor (Homo sapiens) (UniProt P18825); assay: compounds altering alpha2C-coupled GIRK flux – cell-based, HEK293 alpha2C/GIRK1/2, thallium flux, primary screen (AID 624;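 active = fluorescence slope after compound addition differing from the mean of all screened samples at 99.7% confidence, in either direction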;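 note: slope of fluorescence ratio to pre-addition baseline per second over 15 to 24 s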); conditions: thallium flux BTC fluorescence, at 10 µM, actives lie on both sides
[7] = blockers of RIG-like receptor reporter activation – cell-based, Sendai virus stimulus, luciferase, 10K MLSCN set, TLR/RLR signaling modifier project, primary screen (AID 602276;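 active = inhibition at or above 50% at 10 µM; inactive = inhibition below 50%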;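 note: firefly luciferase from ISG56 promoter only with Renilla not read in this screen; 0% = Sendai virus plus DMSO and 100% = medium plus DMSO without virus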); conditions: HEK293 RL24 IRF3 luciferase reporter, at 10 µM, stronger effect = higher value
[8] = TLR3 IRF3 reporter activation blockers – cell-based, poly I:C stimulus, luciferase, 10K MLSCN set, primary screen (AID 602277;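 active = inhibition of the reporter signal at or above 50%; inactive = inhibition below 50%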); conditions: HEK293-TLR3 RL24 IRF3 luciferase reporter, at 10 µM, stronger effect = higher value

Alpha-2C adrenergic receptor (Homo sapiens), sequence (P18825 whole entry, looked up): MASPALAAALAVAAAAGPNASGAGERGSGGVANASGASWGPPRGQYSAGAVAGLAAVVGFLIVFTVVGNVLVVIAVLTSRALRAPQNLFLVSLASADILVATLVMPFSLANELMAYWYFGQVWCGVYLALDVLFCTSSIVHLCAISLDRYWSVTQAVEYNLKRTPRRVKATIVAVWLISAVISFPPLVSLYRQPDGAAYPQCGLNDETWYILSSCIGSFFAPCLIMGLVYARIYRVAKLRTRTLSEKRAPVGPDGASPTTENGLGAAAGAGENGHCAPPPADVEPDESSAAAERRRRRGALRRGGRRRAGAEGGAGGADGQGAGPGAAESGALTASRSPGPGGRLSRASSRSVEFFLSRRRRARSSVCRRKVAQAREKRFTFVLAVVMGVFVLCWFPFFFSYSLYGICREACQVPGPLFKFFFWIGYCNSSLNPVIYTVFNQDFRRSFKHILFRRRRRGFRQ
Voltage-gated potassium channel subunit beta-2 (Rattus norvegicus), sequence (P62483 whole entry, looked up): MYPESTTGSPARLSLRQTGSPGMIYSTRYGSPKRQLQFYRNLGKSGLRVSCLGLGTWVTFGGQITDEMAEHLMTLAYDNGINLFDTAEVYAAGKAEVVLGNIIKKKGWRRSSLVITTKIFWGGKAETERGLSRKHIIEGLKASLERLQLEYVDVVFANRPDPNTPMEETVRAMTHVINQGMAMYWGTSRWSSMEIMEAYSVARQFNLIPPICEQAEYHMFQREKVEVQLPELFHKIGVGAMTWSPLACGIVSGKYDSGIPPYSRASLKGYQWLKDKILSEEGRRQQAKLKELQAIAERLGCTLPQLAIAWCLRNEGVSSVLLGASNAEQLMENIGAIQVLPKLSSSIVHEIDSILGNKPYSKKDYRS

SMILES	cell count [1]	inhibition [1]	inhibition of aggregation [2]	nuclei count [2] [%]	inhibition [3]	nuclei count [3] [%]	fluorescence slope [4]	NADPH fluorescence slope [5]	slope [6]	inhibition [7]	inhibition [8]
Cc1cccc(CCNC(=O)C2CCCN(S(=O)(=O)c3cnc[nH]3)C2)c1 (stereo not drawn)	518	16.1% (inactive)	21.6% (inactive)	89.8	-107% (inactive)	107	-0.523 (inactive)	6.1e-06 (inactive)	0.0065 (inactive)	30.1% (inactive)	8.46% (inactive)
Cc1cc(C)cc(C(=O)N2CCC(C(N)=O)CC2)c1	706	-3.5% (inactive)	-33.2% (inactive)	109	-54.3% (inactive)	122	-0.297 (inactive)	-4.1e-05 (inactive)	0.00604 (inactive)	13.6% (inactive)	20.8% (inactive)
Cc1sc(NC(=O)CSc2nnc(COc3ccccc3)n2C)c(C#N)c1C	602	2.2% (inactive)	15.6% (inactive)	93.8	-77.2% (inactive)	113	-0.335 (inactive)	5.1e-06 (inactive)	0.00494 (inactive)	-3.28% (inactive)	-13.7% (inactive)
CC(CCc1ccccc1)NC(=O)C1CCCN(c2nnc(-n3cccc3)s2)C1 (stereo not drawn)	585	5.8% (inactive)	-2.5% (inactive)	99.3	-42.8% (inactive)	102	-0.57 (inactive)	-3.2e-05 (inactive)	0.00444 (inactive)	8.13% (inactive)	18.5% (inactive)
O=C(COc1ccc(Cl)cc1)NCc1nnc(SCC(=O)Nc2ccc3c(c2)OCCO3)o1	375	0% (inactive)	4.2% (inactive)	99.9	-9.1% (inactive)	119	-0.359 (inactive)	-3.4e-06 (inactive)	0.00522 (inactive)	-4.54% (inactive)	-2.34% (inactive)
COc1ccc(Cc2nnc(NC(=O)Cc3cccs3)s2)cc1	674	-27.6% (inactive)	8.6% (inactive)	105	14.9% (inactive)	101	-0.568 (inactive)	2.7e-05 (inactive)	0.0056 (inactive)	-11% (inactive)	100% (active)
CCOC(=O)/N=C(/NC(=O)Nc1ccc(C(=O)OCC)cc1)OC	266	-3.6% (inactive)	17% (inactive)	92.2	7.6% (inactive)	108	-0.583 (inactive)	-6e-05 (inactive)	0.00625 (inactive)	13.9% (inactive)	23.9% (inactive)
Cc1cccc2c(=O)oc(-c3ccc4c(c3)C(=O)N(CC3CCCO3)C4=O)nc12 (stereo not drawn)	349	1.9% (inactive)	-22.2% (inactive)	107	-6.3% (inactive)	58.4	-0.521 (inactive)	2.4e-05 (inactive)	0.0053 (inactive)	16.1% (inactive)	14.4% (inactive)
COc1ccc(-n2ncc3c(N4CCN(c5cccc(C)c5C)CC4)ncnc32)cc1	589	-4.7% (inactive)	-12.6% (inactive)	111	-22% (inactive)	105	-0.566 (inactive)	-3.6e-05 (inactive)	0.0072 (inactive)	5.95% (inactive)	27.1% (inactive)
CC(=O)c1ccc(NC(=O)C2CCN(S(=O)(=O)c3cccc4cccnc34)CC2)cc1	591	8.3% (inactive)	-7.6% (inactive)	102	-11.2% (inactive)	115	-0.559 (inactive)	-1.3e-05 (inactive)	0.0063 (inactive)	14.2% (inactive)	32.1% (inactive)
COc1ccc(-n2c(Cc3cccn3C)nnc2SCC(=O)Nc2cccc(OC)c2)cc1	545	0.5% (inactive)	5.4% (inactive)	93.7	-28.8% (inactive)	90.2	-0.632 (inactive)	2.3e-05 (inactive)	0.00546 (inactive)	-1.72% (inactive)	5.53% (inactive)
Nc1nc(N2C(=O)C3CC=CCC3C2=O)nn1-c1ccccc1 (stereo not drawn)	444	20.1% (inactive)	-11.6% (inactive)	109	-23.5% (inactive)	132	-0.474 (inactive)	2.4e-05 (inactive)	0.00364 (inactive)	-8.69% (inactive)	23.3% (inactive)
CCOC(=O)C1=C(c2ccccc2)N2CCN=C2S1	507	-12.1% (inactive)	18.9% (inactive)	59	-12.3% (inactive)	94.2	-0.521 (inactive)	-1.6e-06 (inactive)	0.00413 (inactive)	1.18% (inactive)	6.97% (inactive)
Cc1ccc(C(=O)NCc2ccc3c(c2)OCO3)cc1S(=O)(=O)N1CCCCC1	437	4.7% (inactive)	-2.6% (inactive)	99.9	-39.8% (inactive)	113	-0.451 (inactive)	4.6e-05 (inactive)	0.00487 (inactive)	-2.9% (inactive)	-10.9% (inactive)
CS(=O)(=O)N1CCCC(C(=O)NCc2ccccc2Cl)C1 (stereo not drawn)	636	-10.2% (inactive)	20.1% (inactive)	77.4	-124% (inactive)	97.8	-0.59 (inactive)	-1.1e-05 (inactive)	0.00562 (inactive)	3.11% (inactive)	8.19% (inactive)
O=C1c2ccccc2S(=O)(=O)N1CC(O)Cn1c2ccccc2c2ccccc21 (stereo not drawn)	397	1% (inactive)	8.8% (inactive)	105	-121% (inactive)	118	-0.421 (inactive)	-4.3e-05 (inactive)	0.00434 (inactive)	5.13% (inactive)	30.2% (inactive)
O=C1c2ccccc2C(=O)N1CC(O)Cn1nnc2ccccc21 (stereo not drawn)	480	-22.3% (inactive)	-0.2% (inactive)	116	-47.9% (inactive)	99.5	-0.521 (inactive)	-4.1e-05 (inactive)	0.00496 (inactive)	3.12% (inactive)	4.4% (inactive)
C=CCc1ccccc1OCCCCN1CCCC1	750	-8% (inactive)	9.9% (inactive)	87.9	-10.4% (inactive)	114	-0.497 (inactive)	-3.1e-05 (inactive)	0.00605 (inactive)	-11.7% (inactive)	19.4% (inactive)
Clc1ccc2c(c1)[C@H]1OCC[C@H]1[C@@H](c1ccco1)N2	824	5.5% (inactive)	-3.2% (inactive)	98.8	-101% (inactive)	125	-0.572 (inactive)	-3.2e-05 (inactive)	0.00552 (inactive)	-42.9% (inactive)	-122% (inactive)
COc1cccc(C(c2nnnn2CCc2ccccc2)N2CCN(c3ccccc3)CC2)c1OC (stereo not drawn)	605	-23.5% (inactive)	-19.6% (inactive)	94.9	48.8% (inactive)	91.6	-0.516 (inactive)	-3e-06 (inactive)	0.00514 (inactive)	18.8% (inactive)	10.1% (inactive)
CN(C)C(=O)N1CCC(C(=O)NC2CCCCCCC2)CC1	545	7.4% (inactive)	36.8% (active)	49.6	-48.1% (inactive)	106	-0.381 (inactive)	-2.2e-05 (inactive)	0.00533 (inactive)	13% (inactive)	18.9% (inactive)
c1ccc2ncc(-n3cnnn3)cc2c1	705	-4.7% (inactive)	7.3% (inactive)	110	-118% (inactive)	117	-0.411 (inactive)	-2e-05 (inactive)	0.00684 (inactive)	9.03% (inactive)	11.8% (inactive)
CC1CCC(NC(=O)C2(C)CCC(=O)N2Cc2cccnc2)CC1 (stereo not drawn)	890	-5.2% (inactive)	18.3% (inactive)	70.4	-7.7% (inactive)	101	-0.598 (inactive)	-1.4e-05 (inactive)	0.00748 (inactive)	1.39% (inactive)	32.6% (inactive)
CC(=O)c1cccc(S(=O)(=O)N2CCC(n3nnc4cc(F)ccc43)CC2)c1	598	2.7% (inactive)	3.8% (inactive)	90.5	-14.7% (inactive)	93.6	-0.4 (inactive)	2.2e-05 (inactive)	0.00694 (inactive)	-0.237% (inactive)	31.4% (inactive)
COC(=O)c1ccc(CNC(=O)CSc2nc3sc(C)c(C)c3c(=O)n2C)o1	319	3.3% (inactive)	12.1% (inactive)	94.6	5.6% (inactive)	95.6	-0.434 (inactive)	-4e-05 (inactive)	0.00252 (inactive)	-0.162% (inactive)	29.6% (inactive)
Cn1c(=O)c2c(nc(Br)n2CCSc2nnnn2-c2ccccc2)n(C)c1=O	294	-3.4% (inactive)	19% (inactive)	94.6	-7.6% (inactive)	74.1	-0.36 (inactive)	-4.2e-05 (inactive)	0.00509 (inactive)	1.27% (inactive)	1.27% (inactive)
CCCCOCCCNC(=O)c1ccc(NC(C)=O)cc1	416	-1.6% (inactive)	1.3% (inactive)	99.3	8.8% (inactive)	115	-0.45 (inactive)	7.9e-06 (inactive)	0.00392 (inactive)	-11% (inactive)	3.52% (inactive)
Cc1cc(Nc2ccccc2)n(-c2ccccc2)n1	329	-3.3% (inactive)	27.4% (inactive)	114	-44.7% (inactive)	128	-0.499 (inactive)	-2.4e-05 (inactive)	0.00371 (inactive)	-15% (inactive)	-36.8% (inactive)
